Inconclusive results are not listed. The source made the active and inactive calls. Rule as the data show it, unless noted: active = inhibition above about 30%; inactive = the rest.
Tests used:
[1] = reduced viability of SK-BR-3 breast cancer cells – cell-based, 24 h, human, pilot screen (AID 572;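 active = viability at or below 10% of carrier control in both of two separate runs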;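 also: compound exposure lasted between 18 and 24 h rather than exactly 24 h; 100% = carrier-treated control wells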); conditions: SK-BR-3 viability, CellTiter-Glo luminescence, at 10 µM, stronger effect = lower value
[2] = HUVEC growth inhibition – cell-based, human, primary screen (AID 575;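 active = viability at or below 30% in both replicate assays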;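 also: 100% = median of untreated cell wells with 0.1% DMSO on each plate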); conditions: HUVEC proliferation, CellTiter-Glo luminescence, 72 h; at 10 µM; stronger effect = lower value
[3] = H69AR cell proliferation blockers – human, duplicate replicates, primary screen (AID 580;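 active = viability at or under a set limit in both replicates, limit being median viability minus 3 SD, cut at about 48% in these data, passing the limit was not always enough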;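 also: 100% = mean luminescence of untreated wells and 0% = no signal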); conditions: H69AR lung tumor cells viability, ATP luminescence, 72 h; at 10 µM; stronger effect = lower value
[4] = MRP1 drug-resistance reversers in H69AR cells – cell-based, doxorubicin co-treatment, pilot screen (AID 601;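 active = viability loss from added drug above about 55%, and viability with drug at most 40%, in both replicates, limit read from the data, passing the limit was not always enough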); conditions: CellTiter-Glo, 72 h, at 10 µM; for differential viability (reversal): stronger effect = higher value
[5] = yeast transport mutant growth inhibition pilot in 384-well plates, post-Golgi transport modulator project (AID 636; in the data active = inhibition above about 31%); conditions: absorbance 615 nm, about 18 h, stronger effect = higher value
[6] = growth suppression of yeast trafficking mutant, preliminary HTS, modulators of trafficking downstream of Golgi apparatus project, 1536-format plate, OD 615 nm (AID 637); conditions: yeast transport mutant growth, absorbance 615 nm, 18 h; stronger effect = higher value
[7] = S. cerevisiae growth inhibition in permissive medium (OD615), pilot counter-assay for S. cerevisiae lifespan shortening project, permissive growth control (AID 705;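 active = growth inhibition above 25% in both replicates, a cutoff set 3 SD above the mean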); conditions: OD615, 24 h, at 10 µM, stronger effect = higher value
[8] = S. cerevisiae growth inhibition in restrictive medium, OD615, pilot screen, restrictive growth control, yeast lifespan reduction project (AID 706;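 active = growth inhibition above a set limit, 3 SD over mean compound inhibition, in both replicates, cut at about 43% in these data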;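 also: modified DeaD lifespan yeast strain shifted to restrictive glucose medium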); conditions: OD615, 48 h, at 10 µM, stronger effect = higher value
[9] = doxorubicin toxicity protection in MRP-1 cells – H69AR cells, CellTiter-Glo, duplicate, MRP-1 activator project, pilot screen (AID 807;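 active = viability increase at or above a cutoff of the median across tested compounds plus 3 SD, cut at about 8.5% in these data, passing the limit was not always enough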;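 also: compound pretreatment 18-22 h then 72 h combined with doxorubicin; 0% = doxorubicin alone and 100% = vehicle without doxorubicin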); conditions: H69AR viability with doxorubicin, CellTiter-Glo luminescence; at 10 µM; stronger effect = higher value
[10] = viability of HCT116 without oncogenic beta-catenin – human colon tumor cells, pilot screen (AID 823;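 active = cell viability at or below a set limit in both duplicate runs, the limit being the all-compound median minus 4 SD, cut at about 23% in these data, passing the limit was not always enough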;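 also: 0% = wells killed by 20 µM Hyamine and 100% = untreated DMSO cell wells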); conditions: HCT116 beta-catenin knockout viability, CellTiter-Glo, 60 h; at 10 µM; stronger effect = lower value
[11] = viability of PTEN-null HCT116 cells – cell-based, HCT116 clonal line, CellTiter-Glo, pilot screen (AID 824;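 active = viability at or below 27.92% in each of two runs, the all-compound median minus 4 SD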;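 also: 0% = 20 µM Hyamine control and 100% = vehicle cell control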); conditions: HCT116 PTEN-deleted viability, 60 h, at 10 µM, stronger effect = lower value
[12] = RAM pathway blockade in budding yeast – dse1pr::URA3 reporter, 5-FOA selection, pilot screen (AID 869;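 active = inhibition over a set limit, the all-compound mean plus 3 SD, in both replicate runs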;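 also: 0% = DMSO wells with no growth and 100% = 10 µM 1-NA-PP1 with full growth; RAM network block rescues cells from 5-FOA so hits raise OD615 growth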); conditions: S. cerevisiae dse1pr::URA3 5-FOA growth, OD615, 2 d; at 10 µM; stronger effect = higher value; strain carries analog-sensitive mutant Cbk1 kinase
[13] = RAM signaling pathway blockade in yeast – S. cerevisiae, Pdr1DBD-CYC8 efflux-inhibited sensitized strain, primary screen (AID 1298;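 active = RAM network inhibition above 8.4% in each of two replicates, 3 SD over the compound average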;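 also: 0% = DMSO untreated cells without growth and 100% = 10 µM 1-NA-PP1 full growth; higher means more yeast growth rescued from 5-FOA killing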); conditions: S. cerevisiae cbk1-as DSE1-URA3 strain, 5-FOA growth OD615, 2 d; at 50 µM; stronger effect = higher value
[14] = H69AR cells + 2 uM doxorubicin, measured here: viability with 2 uM doxorubicin, stronger effect = lower value
[15] = H69AR cells, compound alone cytotoxicity

SMILES	viability [1]	viability [2]	viability [3]	differential viability (reversal) ([4]; H69AR cells + 2 uM doxorubicin)	viability [4, 14] [%]	viability [4, 15] [%]	inhibition [5]	inhibition [6]	growth inhibition [7]	growth inhibition [8]	viability increase [9]	viability [10]	viability [11]	inhibition [12]	RAM network inhibition [13]
CC(=O)NCCc1ccc(S(=O)(=O)NCc2ccc3c(c2)OCO3)cc1	91% (inactive)	91.9% (inactive)	103% (inactive)	12% (inactive)	91.3	103	-8.27% (inactive)	-6.18% (inactive)	-15.2% (inactive)	-5.52% (inactive)	0.44% (inactive)	96.1% (inactive)	97.1% (inactive)	1.12% (inactive)	1.84% (inactive)
COc1cccc(C2C(C(=O)c3cccs3)=C(O)C(=O)N2CCCn2ccnc2)c1OC (stereo not given)	130% (inactive)	102% (inactive)	109% (inactive)	20.9% (inactive)	88.3	109	-7.47% (inactive)	3.09% (inactive)	-6.37% (inactive)	1.34% (inactive)	-1.56% (inactive)	89.1% (inactive)	89.5% (inactive)	0.145% (inactive)	0.92% (inactive)
Cn1c(C(=O)Nc2ccc3c(c2)OCO3)cc2c(=O)n(C)c3ccccc3c21	73% (inactive)	72.6% (inactive)	34.2% (active)	7.56% (inactive)	26.6	34.2	-2.18% (inactive)	2% (inactive)	-4.94% (inactive)	-3.57% (inactive)	-2.91% (inactive)	92.4% (inactive)	91.5% (inactive)	3.22% (inactive)	4.86% (inactive)
Cc1onc(-c2ccccc2)c1C(=O)NCc1cccnc1	102% (inactive)	100% (inactive)	99.4% (inactive)	9.66% (inactive)	89.7	99.4	-3.33% (inactive)	3.09% (inactive)	-14% (inactive)	-11.6% (inactive)	-1.32% (inactive)	98.2% (inactive)	95.8% (inactive)	2.08% (inactive)	1.71% (inactive)
Cc1cc(C)nc(SCc2ccc3nonc3c2)n1	99% (inactive)	89.9% (inactive)	89.2% (inactive)	15.7% (inactive)	73.5	89.2	-6.53% (inactive)	-0.18% (inactive)	-9.08% (inactive)	-6.27% (inactive)	-0.41% (inactive)	96.3% (inactive)	98% (inactive)	0.535% (inactive)	3.64% (inactive)
Cc1ccc(C(=O)Nc2c(C(=O)N3CCOCC3)cnn2-c2ccccc2)cc1	103% (inactive)	94.5% (inactive)	91.8% (inactive)	16.5% (inactive)	75.3	91.8	-4.27% (inactive)	-2.91% (inactive)	-7.86% (inactive)	-9.73% (inactive)	-1.89% (inactive)	103% (inactive)	102% (inactive)	0.475% (inactive)	-1.3% (inactive)
O=C(C1CC1)N1CCc2cc(Br)cc(S(=O)(=O)N3CCOCC3)c21	98% (inactive)	88.5% (inactive)	90.6% (inactive)	10.4% (inactive)	80.1	90.6	-7.95% (inactive)	1.11% (inactive)	-11.8% (inactive)	-12.8% (inactive)	-5.31% (inactive)	91.9% (inactive)	83.2% (inactive)	1.35% (inactive)	2.33% (inactive)
O=C(c1ccc2snnc2c1)N1CCOCC1	101% (inactive)	90.2% (inactive)	102% (inactive)	12.8% (inactive)	88.9	102	-1.73% (inactive)	-0.55% (inactive)	0.235% (inactive)	-15.9% (inactive)	0.28% (inactive)	102% (inactive)	99.4% (inactive)	1.69% (inactive)	1.07% (inactive)
CSC1=N/C(=C\C=C\c2cccs2)C(=O)S1	95% (inactive)	79.5% (inactive)		-15.6% (inactive)	67	51.4	-1.15% (inactive)	-6.17% (inactive)	-8% (inactive)	0.455% (inactive)	-3.44% (inactive)	95% (inactive)	99.1% (inactive)	1.66% (inactive)	6.92% (inactive)
CC1(C)CC2CC(C)(CN2S(=O)(=O)c2ccc(N)cc2)C1 (stereo not given)	120% (inactive)	99.6% (inactive)	89.4% (inactive)	8.43% (inactive)	80.9	89.4	-8.93% (inactive)	-8.36% (inactive)	-0.15% (inactive)	8.29% (inactive)	-2.62% (inactive)	88% (inactive)	87.6% (inactive)	0.505% (inactive)	9.14% (inactive)
CCOc1ccc(NS(=O)(=O)c2cc(Cl)ccc2OC)cc1	102% (inactive)	91% (inactive)	70.8% (inactive)	-22.1% (inactive)	92.9	70.8	-6.93% (inactive)	-5.09% (inactive)	-10.7% (inactive)	-13.3% (inactive)	-2.64% (inactive)	75.1% (inactive)	76.2% (inactive)	0.335% (inactive)	0.17% (inactive)
COc1ccc(NC(=O)CC2CCCCC2)cc1OC	96% (inactive)	94.6% (inactive)	103% (inactive)	12.8% (inactive)	90.2	103	-6% (inactive)	-1.09% (inactive)	-9.11% (inactive)	-10.4% (inactive)	-0.97% (inactive)	96.3% (inactive)	93.4% (inactive)	2.6% (inactive)	6.64% (inactive)
Clc1cccc(-c2nnc(-c3ccccc3)o2)c1	57% (inactive)	78.7% (inactive)	76.7% (inactive)	-4.06% (inactive)	80.7	76.7	-8.92% (inactive)	0.82% (inactive)	8.84% (inactive)	3.85% (inactive)	-6.09% (inactive)	4.61% (active)	21.4% (active)	1.33% (inactive)	0.25% (inactive)
O=C(CN1CCN(Cc2ccccc2)CC1)NCC1COc2ccccc2O1 (stereo not given)	108% (inactive)	110% (inactive)	93.2% (inactive)	6.56% (inactive)	86.6	93.2	-2.53% (inactive)	-4.73% (inactive)	-1.31% (inactive)	-5.58% (inactive)	-1.29% (inactive)	93.6% (inactive)	96.9% (inactive)	-0.145% (inactive)	2.61% (inactive)
CCN(CC)S(=O)(=O)c1ccc2c(c1)nc(SCn1nnc3ccccc3c1=O)n2CC	74% (inactive)	81.1% (inactive)	83.2% (inactive)	8.64% (inactive)	74.6	83.2	-4.93% (inactive)	-2.36% (inactive)	-1.67% (inactive)	-5.42% (inactive)	2.88% (inactive)	90.7% (inactive)	103% (inactive)	2.54% (inactive)	7.57% (inactive)
CC1=C(C(N)=O)C(c2ccccn2)n2nc(SCc3ccccc3)nc2N1 (stereo not given)	88% (inactive)	94% (inactive)	93.8% (inactive)	-2.02% (inactive)	95.9	93.8	-3.92% (inactive)	-5.64% (inactive)	-2.97% (inactive)	3.69% (inactive)	2.38% (inactive)	102% (inactive)	95.6% (inactive)	0.46% (inactive)	2.59% (inactive)
CCCn1c(=O)c(C(=O)NCc2ccccn2)c(O)c2ccccc21	78% (inactive)	101% (inactive)		-12% (inactive)	69.6	57.5	2.27% (inactive)	13.6% (inactive)	4.69% (inactive)	12.5% (inactive)	1.19% (inactive)	87.4% (inactive)	104% (inactive)	-1.17% (inactive)	-1.94% (inactive)
O=C(CCNS(=O)(=O)c1cccs1)Nc1ccccc1F	81% (inactive)	121% (inactive)	108% (inactive)	8.57% (inactive)	99.2	108	-6.49% (inactive)	0.55% (inactive)	-26.3% (inactive)	-12.8% (inactive)	-0.31% (inactive)	90.8% (inactive)	92.8% (inactive)	0.805% (inactive)	2.55% (inactive)
COc1ccc(OCCCC(=O)Nc2nncs2)cc1	97% (inactive)	101% (inactive)	89.6% (inactive)	6.49% (inactive)	83.1	89.6	-5.27% (inactive)	-2.73% (inactive)	-11.5% (inactive)	-0.545% (inactive)	-0.07% (inactive)	94.5% (inactive)		2.95% (inactive)	4.52% (inactive)
c1ccc(-c2nnc(SCc3nc4ccccc4[nH]3)o2)cc1	94% (inactive)	98.9% (inactive)	88.8% (inactive)	2.98% (inactive)	85.8	88.8	-5.6% (inactive)	0.91% (inactive)	7.59% (inactive)		-5.05% (inactive)	93.5% (inactive)	88.8% (inactive)	1.33% (inactive)	1.69% (inactive)
Cc1cccc(OCC(=O)Nc2ccc(N3CCCC3)cc2)c1C	112% (inactive)	88.2% (inactive)		-3.12% (inactive)	59.7	56.5	-9.2% (inactive)	1.64% (inactive)	15.7% (inactive)	14.8% (inactive)	-3.79% (inactive)	72.4% (inactive)	84.8% (inactive)	2.95% (inactive)	5.36% (inactive)

Source: PubChem BioAssay
